Bioassay records from PubChem BioAssay.
HepG2 tox – kills HepG2 cells in TGF-b inhibitor counter-screen; HepG2 CAGA-GFP viability, ATP luminescence, 18 h; Potency, µM (series often up to 46.1 µM), for inactives: at the top dose activity change, negative = cytotoxicity, usual class: cytotoxic; 0.76% of 410,000 active; AID 588856
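HepG2 CAGA-GFP cells (1000/well, DMEM with 1% FBS) received compound, then TGF-beta at 500 pg/mL final, and were incubated 18 hours at 37 degrees C. Viability was read by CellTiter-Glo luminescence. Media-only wells were set as complete cell-killing and DMSO as no toxicity.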
TGFb SMAD3 inh – TGF-b pathway inhibition | 1.2% of 410,000 active | Potency, µM (doses to about 46.1 µM), inactives show at the top dose activity, negative = inhibition, actives largely listed as inhibitors | AID 588855 | HepG2 CAGA-GFP TGF-b/SMAD3 reporter, GFP fluorescence, 18 h; TGF-beta stimulated, 500 pg/mL final; further: on the % scale 0 is the no-effect control and ±100 the full control effect; nearly all actives have a fitted effect of over 65% in size
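Inhibition was scored as loss of TGF-beta-induced (500 pg/mL final, 18 hours, 37 degrees C) GFP in HEPG2 cells carrying a CAGA-GFP reporter, in DMEM with 1% FBS. Well GFP was summed per cell; Activity was normalised to unstimulated and stimulated DMSO wells, then concentration-response fitting.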
ATXN viability – reduces viability in counter-screen for ATXN expression inhibitors; 0.49% of 400,000 active; AID 651635; Potency, µM (titrated, usually from 56.7 µM), most hits filed as cytotoxic; S2 cells (HEK-293 line with an ATXN2-luciferase reporter) viability, CellTiter-Fluor protease fluorescence, 24 h; further: nearly all actives have a fitted effect of over 40% in size
ATXN2 expr inh – reduces ATXN2 reporter expression in HEK-293 cells | Potency, µM (doses to about 57 µM), for inactives: at the top dose activity change, negative = inhibition, actives largely listed as inhibitors | HEK-293 ATXN2-luciferase reporter, luminescence, 24 h | AID 1745845 | 0.72% of 360,000 active; further: on the % scale 0 is the no-effect control and ±100 the full control effect; nearly all actives have a fitted effect of over 55% in size
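qHTS (up to 57 uM final) was run with 24 h compound exposure of reporter cells at 37 °C. Each well was multiplexed: SteadyGlo luminescence measured ATXN2-luciferase expression after a fluorogenic Gly-Phe-AFC viability readout (25 uM final).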
RORgamma inh – inhibitors of mouse ROR gamma transcriptional activity; Drosophila S2 Gal4-RORgamma UAS-luciferase reporter, 20 h; Potency, µM (top dose mostly 53.6 µM), for inactives: at the top dose activity change, negative = inhibition, usual class: inhibitors; 5.4% of 310,000 active; further: on the % scale 0 is the no-effect control and ±100 the full control effect; nearly all actives have a fitted effect of over 60% in size
Target sequence (P51450 whole entry, looked up, the tested form may be a part): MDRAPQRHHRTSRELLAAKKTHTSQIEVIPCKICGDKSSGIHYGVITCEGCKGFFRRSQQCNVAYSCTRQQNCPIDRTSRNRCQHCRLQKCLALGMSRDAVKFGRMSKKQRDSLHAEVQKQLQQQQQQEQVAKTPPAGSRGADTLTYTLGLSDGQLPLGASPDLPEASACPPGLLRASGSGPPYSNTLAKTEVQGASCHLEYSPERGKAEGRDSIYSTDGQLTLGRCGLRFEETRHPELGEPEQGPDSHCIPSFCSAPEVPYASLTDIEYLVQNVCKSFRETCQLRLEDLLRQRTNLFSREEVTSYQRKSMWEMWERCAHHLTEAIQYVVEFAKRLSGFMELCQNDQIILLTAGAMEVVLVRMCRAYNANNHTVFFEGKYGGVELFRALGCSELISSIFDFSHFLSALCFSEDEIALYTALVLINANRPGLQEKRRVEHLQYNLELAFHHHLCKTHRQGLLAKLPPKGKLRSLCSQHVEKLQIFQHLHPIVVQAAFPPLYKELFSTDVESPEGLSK
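Drosophila S2 cells stably expressing Gal4-DBD/mouse RORγ fusion under metallothionein promoter plus UAS-luciferase; compound 1 h, then 700 uM CuSO4 induction for 20 h at ambient temperature; inhibition read as reduced luminescence.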
VP16 counter – counter-screen for ROR gamma inhibitors: Gal4-VP16 reporter. Drosophila S2 Gal4-VP16 UAS-luciferase, luminescence, 20 h. Potency, µM (titrated, usually from 53.6 µM), without a hit: at the top dose activity, negative = inhibition, hits mostly inhibitors. 3.5% of 310,000 active;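 further: Gal4-VP16 expression switched on by copper sulfate through the metallothionein promoter; on the % scale 0 is the no-effect control and ±100 the full control effect; nearly all actives have a fitted effect of over 50% in size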
Starred values were filed as active, the others as inactive; i = inactive; ? = inconclusive; . = no result shown; [ ] = another dose, or the depositor's remark. The list is not random: actives were taken first. Their share in the collection is about 6.1%. The call rests on the fitted dose curve; in most records, active means well fitted curve in the direction sought with a large enough effect; inconclusive means small, poorly fitted or top-dose-only effect, or another doubt; inactive means no such curve, though single readings can be large; an effect the other way counts as inactive or inconclusive. Potency means the concentration at half of the fitted maximal effect.

SMILES | HepG2 tox | TGFb SMAD3 inh | ATXN viability | ATXN2 expr inh | RORgamma inh | VP16 counter
CCOc1ccc(N(C(=O)c2ccc(OC)cc2)S(=O)(=O)c2ccc3c(c2)n(C)c(=O)n3C)cc1 | -7% | 28% | ? | -8% | . | .
COc1cc(C(=O)Nc2nc3c(s2)Cc2c(Br)ccc(OC)c2-3)cc(OC)c1OC | -10% | 2% | i | -11% | . | .
Cc1cc2c(c(-c3cnccn3)c1)OC(CNC(=O)c1c(F)cccc1Cl)C2 (configuration not stated) | . | . | i | . | . | .
Cc1cc(C(=O)NCc2nc(-c3cccc(NC(=O)c4ccccc4)c3)oc2C)nc(C)n1 | . | . | i | . | . | .
Cc1ccc(-c2cc(-c3cccs3)[nH]n2)c(O)c1 | -10% | ? | i | 50% | 11µM* | ?
COc1cc(-c2cc(OC)c3c(C)oc(C)c3c(=O)c2)ccc1OC(=O)c1ccccc1F | 1% | ? | . | . | . | .
CC(C)Nc1nc(NC(N)=S)nc(NC(C)C)n1 | 2% | -11% | i | 4% | ? | -4%
CCCCn1c(-c2nn(C)c(C)c2Cl)n[nH]c1=S | -1% | 12% | i | -1% | 3.2µM* | ?
CN(C)c1ccc(N=Cc2ccnc3ccccc23)cc1 | -34% | 0% | . | . | . | .
CC(C)C[C@H](NC(=O)c1[nH]cnc1C(=O)N[C@H](C)c1ccccc1)C(=O)OC(C)(C)C | 16µM* | ? | . | ? | 5µM* | 5.6µM*
Cc1ccc(C(=O)C=CC=Cc2ccccc2)cc1 | -4% | -8% | i | . | . | .
COc1ccc(Oc2cn[nH]c2-c2ccc(O)cc2O)cc1 | -13% | -20% | i | 3% | ? | -6%
CSc1cccc(NC(=S)N2CCCN(Cc3cccc(Cl)c3)C2)c1 | -141% | ? | i | ? | 10µM* | ?
COC(=O)Nc1ccc(S(=O)(=O)Nc2cccc3ccccc23)cc1 | -14% | 0% | i | -17% | ? | 18µM*
COCCNC(=S)N/N=C/c1ccc(N2CCOCC2)cc1 | -34% | ? | i | -32% | ? | 20µM*
C=CCNC(=S)Nc1cc(C)ccn1 | 0% | -7% | i | -9% | 1µM* | 4µM*
COc1ccc(CCC(=O)Nc2c(-c3ccc(N(C)C)cc3)[nH][nH]c2=O)cc1 | -89% | ? | ? | 20µM* | . | .
CCc1sc(Nc2cccc(Cl)c2C)nc1-c1cc2cccc(OC)c2oc1=O | -1% | -12% | i | 15% | . | .
CC(C(=O)Nc1ccccc1)n1nnc2sc3c(c2c1=O)CCCC3 (configuration not stated) | -26% | 14µM* | i | -14% | . | .
OCCCN1CNC(=S)NC1 | -3% | 3% | i | . | . | .
O=C(Nc1ccc(NC(=O)c2sc3ccccc3c2Cl)cc1)c1ccco1 | 4% | 4% | i | -31% | 11%[10 µM] | ?
CN1CCN(C(c2ccc(F)cc2)c2ccc3cccnc3c2O)CC1 (configuration not stated) | -15% | -12% | i | . | . | .
O=C(NCc1ccc(Cl)cc1)[C@@H]1CCCN1S(=O)(=O)c1ccc(Cl)cc1 | 68% | -20% | i | 3% | . | .
C=C1c2ccccc2NC(=S)N1Cc1ccc2c(c1)OCO2 | -31% | ? | . | 10% | 3.2µM* | ?
COc1ccccc1/C=N/NC(=S)Nc1cccnc1 | 0% | ? | i | 7% | 0.71µM* | ?
C[C@]12CC[C@@H]3c4ccc(O)cc4CC[C@H]3[C@@H]1CC[C@H]2O | . | . | . | . | -35% | -13%
